Only some compounds are listed: those with a hit (about 8.1% of all), similar ones and a draw of the others.
Sfp PPTase inh: Sfp phosphopantetheinyl transferase inhibition. Biochemical Sfp PPTase activity, qHTS. Potency, µM, for inactives: largest response in the series, negative = inhibition, hits mostly inhibitors. AID 1490. 310,000 compounds, 3.5% hits;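 also: the enzyme is Sfp with the accession as filed and its product quenches rhodamine fluorescence; 0% = enzyme reaction without inhibitor and -100% = no enzyme wells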
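After 15 min at room temperature with compound, 15 nM Sfp received 5 uM rhodamine-CoA plus 12.5 uM BHQ-2-ybbR (50 mM Hepes pH 7.6, 10 mM MgCl2). Rate came from the fluorescence difference over 30 min, ex 525/em 598 nm.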
PINK1 modulator: modulators of PINK1 expression; Potency, µM (doses to about 76.6 µM), for the others: at the highest dose activation (PINK1 increase), hits mostly activators; PINK1 immunofluorescence, high-content cytometry, 24 h; 410,000 compounds, 0.2% hits; AID 624263; active = well fitted activation curve with a large enough effect; inconclusive = small, poorly fitted or top-dose-only effect; cell line not stated here; also: % of control where 0% means no effect; nearly all actives have a fitted effect of over 65% in size
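Compound titrations (5 concentrations, 24 h) on a stable cell line; DMSO and CCCP controls. Endpoint: fixed-cell PINK1 immunofluorescence with mitochondrial, cell and nuclear markers, scanned by microplate cytometer.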
Epigenetic derep: regulators of epigenetic silencing causing reporter derepression in mouse cells; AID 1865; murine LDR cells, GFP reporter derepression, 30 h; Potency, µM (doses to about 53.9 µM), without a hit: at the top dose GFP activation, hits mostly activators; 280,000 compounds, 0.2% hits; also: % of control where 0% means no effect; nearly all actives have a fitted effect of over 60% in size
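Reporter derepression read as number of fluorescent GFP-positive objects, 20-120 um in size, counted by laser-scanning cytometer. Mouse LDR line with an epigenetically silenced CMV-GFP locus; compound incubation 30 h, 37 C.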
Gal4-VP16 FLuc: Gal4-VP16 reporter inhibition counter-screen | Drosophila S2 Gal4-VP16 UAS-luciferase, luminescence, 20 h | AID 2546 | Potency, µM (top dose mostly 53.6 µM), for the others: top-dose activity, negative = inhibition, actives largely listed as inhibitors | 310,000 compounds, 3.5% hits;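 also: Gal4-VP16 expression switched on by copper sulfate through the metallothionein promoter; % is scaled to controls: 0 for no effect and ±100 for the full control effect; nearly all actives have a fitted effect of over 50% in size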
RORg inh: inhibitors of mouse ROR gamma transcriptional activity | Potency, µM (highest dose often 53.6 µM), inactives show at the highest dose activity change, negative = inhibition, most hits filed as inhibitors | Drosophila S2 Gal4-RORgamma UAS-luciferase reporter, 20 h | 310,000 compounds, 5.4% hits; also: % is scaled to controls: 0 for no effect and ±100 for the full control effect; nearly all actives have a fitted effect of over 60% in size
Target sequence (P51450 whole entry, looked up, the tested form may be a part): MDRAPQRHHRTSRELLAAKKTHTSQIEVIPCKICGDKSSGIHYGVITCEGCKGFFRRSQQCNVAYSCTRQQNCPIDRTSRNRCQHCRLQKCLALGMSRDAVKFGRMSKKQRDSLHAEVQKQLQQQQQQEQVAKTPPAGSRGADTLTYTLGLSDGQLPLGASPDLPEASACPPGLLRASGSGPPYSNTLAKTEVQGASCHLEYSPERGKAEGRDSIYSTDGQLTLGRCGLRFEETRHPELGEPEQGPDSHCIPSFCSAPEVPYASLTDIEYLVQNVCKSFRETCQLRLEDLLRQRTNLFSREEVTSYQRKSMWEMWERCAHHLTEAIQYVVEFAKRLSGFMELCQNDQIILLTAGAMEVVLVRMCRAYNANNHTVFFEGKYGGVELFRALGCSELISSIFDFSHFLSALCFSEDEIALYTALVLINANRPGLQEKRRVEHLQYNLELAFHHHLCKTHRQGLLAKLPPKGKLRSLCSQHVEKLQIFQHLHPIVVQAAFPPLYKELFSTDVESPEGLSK
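Read-out: Photinus luciferase luminescence; inhibitors lower reporter signal. Insect Schneider cells with Gal4-ROR gamma fusion under metallothionein promoter, UAS reporter; 700 uM final copper sulfate induction, 20 hr, ambient temperature.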
ClpP mod: qHTS Assay for Activators of ClpP. purified B. subtilis ClpP, FRET peptide cleavage, 20 min. Potency, µM (highest dose often 57.5 µM), for inactives: at the top dose activity change, negative = active. 340,000 compounds, 1.9% hits; active = well fitted falling curve with a large enough effect; inconclusive = small, poorly fitted or top-dose-only effect; inactive = no such curve, though single readings can be large or run the other way; also: the source files actives as falling curves though it sought activators and does not explain the sign; nearly all actives have a fitted effect of over 65% in size
Target sequence (P80244 whole entry, looked up): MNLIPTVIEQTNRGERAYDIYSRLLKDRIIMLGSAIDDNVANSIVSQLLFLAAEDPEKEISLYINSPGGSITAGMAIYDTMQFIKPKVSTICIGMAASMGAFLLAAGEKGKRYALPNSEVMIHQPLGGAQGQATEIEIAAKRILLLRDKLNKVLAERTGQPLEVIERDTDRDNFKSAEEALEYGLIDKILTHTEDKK
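FRET quenching reversal measured ClpP activation: 10 microg/mL B. subtilis ClpP at pH 8 with the FRET-FV decapeptide, read at 430 nm after 320 nm excitation. The 20-min minus 0-min signal was scaled between DMSO/no-enzyme wells and ADEP (5.8 microM final).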
* = called active by the depositor; ? = inconclusive; nt = no result given; [ ] = remark or other dose. Unless noted, calls follow the shape of the dose curve; as a rule, active = well fitted curve in the direction sought with a large enough effect; inconclusive = small, poorly fitted or top-dose-only effect, or another doubt; inactive = no such curve, though single readings can be large; an effect the other way counts as inactive or inconclusive. Potency is read from the fitted curve at half-maximal effect.

SMILES	Sfp PPTase inh	PINK1 modulator	Epigenetic derep	Gal4-VP16 FLuc	RORg inh	ClpP mod
Cc1cccc(NC(=S)N(CCCN2CCOCC2)C(C)c2cc3ccccc3o2)c1C (stereo unspecified)	5%	0%	-2%	?	10µM*	2%
O=C(CSc1ccc(Cl)cc1)Nc1cccc(-c2nc3ccccc3[nH]2)c1	?	?	1%	10µM*	?	13µM*
CNC(=O)C1CCC(Cn2c(=O)c3sccc3n(CC(=O)Nc3ccccc3)c2=O)CC1 (stereo unspecified)	nt	1%	1%	nt	nt	-1%
CO[C@H]1[C@H](NC(=O)c2ccsc2)c2ccccc2C12CCN(Cc1c(O)ccc3ccccc13)CC2	nt	1%	nt	nt	nt	nt
COc1cc(O)ccc1-c1nc2cc(C)ccn2c1Nc1ccccc1C	nt	2%	0%	nt	nt	4%
COCc1nc2ccccc2n1Cc1ccc(Br)cc1	-16%	2%	3%	?	10µM*	-1%
Cc1ccc(C)c(NC2=C(Cl)C(=O)OC2OC(=O)c2ccco2)c1 (stereo unspecified)	9%	1%[38.3 µM]	1%	?	11µM*	-1%
O=C(Cn1ncn2c(cc3ccccc32)c1=O)NCCc1cccs1	-9%	1%	nt	-3%	-1%	-15%
CCOc1cc(N2CCOCC2)c(OCC)cc1NC(=O)c1cc(-c2ccco2)nc2ccccc12	28µM*	nt	0%	?	-98%	5%
Cc1ccc(C(=O)Cn2c(=N)n(CCN3CCOCC3)c3ccccc32)cc1	nt	0%	nt	nt	nt	-5%
Cc1cccc(-c2noc(CN(C(=O)COc3ccc(C(C)C)cc3)C(C)C)n2)c1	nt	7%	0%	nt	nt	0%
S=c1[nH]nc(-c2ccccn2)n1/N=C/c1ccc(-c2ccccc2Cl)o1	-6%	-1%	0%	-4%	8.9µM*	-2%
CC(C)CNc1ncnc2c1sc1nc(N3CCOCC3)c3c(c12)CC(C)(C)OC3	24%	2%	-1%	1%	-13%	6.3µM*
COc1ccc(-c2cc(=O)n(-c3ccc([N+](=O)[O-])cc3)[nH]2)cc1	-12%	?	-1%	-5%	4%[10 µM]	28µM*
O=c1[nH]c(=O)n(-c2ccc(F)cc2)c2c1C(C(F)(F)F)(C(F)(F)F)N=C(c1ccc(F)cc1)N2	15%	10µM*	-3%	16µM*	-26%	-2%
O=C(NNC(=S)NCc1ccccc1)c1ccc(Br)o1	6%	0%	0%	-23%	8.9µM*	1%
CCn1cc(C(=O)N2CCN(c3ccccc3)CC2)c(=O)c2cc(S(=O)(=O)N3CCCC3)ccc21	nt	3%	-1%	nt	nt	0%
O=C(c1cccc(NS(=O)(=O)c2ccc(F)c(F)c2)c1)N1CCN(C(c2ccccc2)c2ccccc2)CC1	-3%	6%	-1%	-14%	?	32µM*
COc1cccc(NC(=S)NN2C(C)CCCC2C)c1 (stereo unspecified)	4%	0%	0%	5.6µM*	2.2µM*	1%
COc1ccc(-c2nc(-c3ccccc3)oc2Nc2ccccc2C)cc1	-18%	nt	-1%	1%	0%	nt
COc1ccc(-c2cc(C(=O)O)c3sc(N4CCCCC4)nc3n2)cc1OC	-7%	6%	0%	-7%	9%	10µM*
CCOC(=O)C1=C(C)N(C)C(=S)NC1c1ccccc1Cl (stereo unspecified)	-4%	0%	-1%	?	8.9µM*	-1%
O=C(O)c1ccc(N/N=C/c2c[nH]c3ccccc23)cc1	-13%	4%	nt	0.32µM*	0.035µM*	-23%
Cc1ccc(S(=O)(=O)N2CCCCC2)cc1NC(=O)c1ccco1	nt	2%	nt	nt	nt	0%
Cc1cccc(C)c1NC(=S)N/N=C/c1c(Cl)cccc1Cl	19%	16%	7%	2.5µM*	0.5µM*	nt
SMILES	Sfp PPTase inh	PINK1 modulator	Epigenetic derep	Gal4-VP16 FLuc	RORg inh	ClpP mod
Cc1ccc(C)c(NC(=S)N2CCN(c3ccccn3)CC2)c1	-1%	0%	nt	?	13µM*	-25%
Cc1ccc(CCC(=O)Nc2ccc(N(C)C)cc2)o1	4%	-1%	nt	?	0.56µM*	-2%
CCOC(=O)N1CCC(c2cc(=O)n3[nH]c(C)c(-c4ccc(F)cc4)c3n2)CC1	19%	1%	0%	13µM*	10µM*	5%
CSc1ccc(/C=C(\C#N)C(=O)NC2CCCCC2)cc1	16%	15%	-1%	5%	-9%	100%
COc1ccc(C2NC(=S)NC3=C2N2CCC3CC2)cc1 (stereo unspecified)	0%	0%	13%	1%	-2%	-2%
O=C(c1ccc2c(c1)OCO2)N(Cc1cc2ccc(F)cc2nc1N1CCC(O)CC1)CC1CCCO1 (stereo unspecified)	nt	0%	nt	nt	nt	nt
CC(=O)OCC#CCSc1nnc(-c2cccc(Br)c2)o1	nt	-2%	-1%	nt	nt	-1%
COc1cc(C(=O)NC(=S)Nc2ccc([N+](=O)[O-])cc2)cc(OC)c1OC	45µM*	?	0%	-16%	-11%	-2%
N#CC(c1ccccc1)c1cccc(Cl)n1 (stereo unspecified)	17%	3%	0%	1%	18%	nt
O=C(c1cc2nc(-c3ccco3)cc(C(F)(F)F)n2n1)N1CCCCCC1	56µM*	nt	-7%	-2%	12%	-19%
N#C/C(=C\c1ccc(OC(=O)c2ccccn2)cc1)C(N)=O	50µM*	-1%	-1%	1%	8%	-1%
O=C(Nc1cccnc1)Nc1ccc(Cl)cc1Cl	-11%	0%	-4%	-13%	0%	1%
Cc1ncc2c(c1CNS(=O)(=O)N(C)C)CCN(C(=O)/C=C/c1ccccc1F)C2	nt	0%	nt	nt	nt	nt
O=C(N/N=C/c1c[nH]c2ccccc12)c1cc(-c2ccc(-c3ccccc3)cc2)n[nH]1	9%	-4%[38.3 µM]	-1%	?	5.6µM*	-20%
Cc1csc2nc(COC(=O)CNC(=O)c3ccc(F)cc3)cc(=O)n12	nt	3%	0%	nt	nt	4%
Cc1ccc(Nc2nc3ccccc3s2)cc1	15%	13%	-2%	?	?	0%
CCOc1ccc(CCNC(=O)c2nn(C)c3c2CSc2ccc(C)cc2-3)cc1OCC	nt	4%	-3%	nt	nt	-3%
CCOC(=O)CSc1nc2ccc(N3CCOCC3)cc2c(=O)n1Cc1ccccc1	?	nt	-1%	?	13µM*	-12%
Cc1cc(Cl)ccc1NC(=O)CN1C(=O)COc2ccc(S(=O)(=O)Nc3ccccc3)cc21	nt	0%	1%	nt	nt	1%
COc1ccc(C)cc1C1=Nc2ccccc2C1(C)C	-4%	8%	0%	?	13µM*	-4%
CCc1ccc(CNC(=O)c2nn(-c3ccc(C)c(C)c3)nc2CO)cc1	nt	0%	-1%	nt	nt	3.5µM*
O=C(NCc1cccs1)c1ccc2c(c1)N(Cc1cccc(F)c1)C(=O)c1ccccc1S2	nt	1%	-1%	nt	nt	-4%
COc1ccccc1/C=N/NC(=O)c1ccccc1NS(=O)(=O)c1ccc(C)cc1	-17%	3%	-2%	?	13µM*	-7%

From PubChem BioAssay
